# Experimental data reported in paper PMC9911399, “Two distinct binding modes provide the RNA-binding protein RbFox with extraordinary sequence specificity”.
# Numbering of substitutions follows the chain as printed; changes in the protein carry UniProt numbers. Over roughly 16,000 sequences, “ka relative to ugcaugu” has its median near 0.096; the highest 2% begin near 0.35. The entries come from a sample that favours the highest values as a whole.
# T1: RBFOX1 RRM RbFoxmut (Fox-RRM*) (Homo sapiens, UniProt Q9NWB1 109-208, R118D;E147R;N151S;E152T)
# T1 sequence: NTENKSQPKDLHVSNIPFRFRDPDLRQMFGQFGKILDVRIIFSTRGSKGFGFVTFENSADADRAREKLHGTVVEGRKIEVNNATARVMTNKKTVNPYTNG
# B1: CGUGAUC (DNA:RNA)
# RNA: GGGAGACCGGAAUUCAGAUUGUCCCGUGAUCUUAAAUCCCGUCGUAGCCACCA
# DNA 1: CAATCTGAATTCCGGTCTCCC
# DNA 2: TGGTGGCTACGACGGGATT
# B2: UGUGAUC (DNA:RNA)
# RNA: B1 RNA with C25U
# DNA 1: CAATCTGAATTCCGGTCTCCC
# DNA 2: TGGTGGCTACGACGGGATT
# B3: CGUGAUG (DNA:RNA)
# RNA: B1 RNA with C31G
# DNA 1: CAATCTGAATTCCGGTCTCCC
# DNA 2: TGGTGGCTACGACGGGATT
# B4: UGUGAUG (DNA:RNA)
# RNA: B1 RNA with C25U, C31G
# DNA 1: CAATCTGAATTCCGGTCTCCC
# DNA 2: TGGTGGCTACGACGGGATT
# B5: UGUGUGA (DNA:RNA)
# RNA: B1 RNA with C25U, A29U, U30G, C31A
# DNA 1: CAATCTGAATTCCGGTCTCCC
# DNA 2: TGGTGGCTACGACGGGATT
# B6: UGAUCUG (DNA:RNA)
# RNA: B1 RNA with C25U, U27A, G28U, A29C, C31G
# DNA 1: CAATCTGAATTCCGGTCTCCC
# DNA 2: TGGTGGCTACGACGGGATT
# B7: GCGAGGG (DNA:RNA)
# RNA: GGGAGACCGGAAUUCAGAUUGUCCGCGAGGGUUAAAUCCCGUCGUAGCCACCA
# DNA 1: CAATCTGAATTCCGGTCTCCC
# DNA 2: TGGTGGCTACGACGGGATT
# B8: GUCAGAC (DNA:RNA)
# RNA: B7 RNA with C26U, G27C, G30A, G31C
# DNA 1: CAATCTGAATTCCGGTCTCCC
# DNA 2: TGGTGGCTACGACGGGATT
# B9: CAAGAAC (DNA:RNA)
# RNA: B1 RNA with G26A, U27A, U30A
# DNA 1: CAATCTGAATTCCGGTCTCCC
# DNA 2: TGGTGGCTACGACGGGATT
# B10: UCGGUAA (DNA:RNA)
# RNA: B7 RNA with G25U, A28G, G29U, G30A, G31A
# DNA 1: CAATCTGAATTCCGGTCTCCC
# DNA 2: TGGTGGCTACGACGGGATT
# B11: CUCCUAG (DNA:RNA)
# RNA: B1 RNA with G26U, U27C, G28C, A29U, U30A, C31G
# DNA 1: CAATCTGAATTCCGGTCTCCC
# DNA 2: TGGTGGCTACGACGGGATT
# B12: AUUGUGA (DNA:RNA)
# RNA: B1 RNA with C25A, G26U, A29U, U30G, C31A
# DNA 1: CAATCTGAATTCCGGTCTCCC
# DNA 2: TGGTGGCTACGACGGGATT
# B13: GUGUAUC (DNA:RNA)
# RNA: B1 RNA with C25G, G26U, U27G, G28U
# DNA 1: CAATCTGAATTCCGGTCTCCC
# DNA 2: TGGTGGCTACGACGGGATT
# B14: CCGUAUC (DNA:RNA)
# RNA: B1 RNA with G26C, U27G, G28U
# DNA 1: CAATCTGAATTCCGGTCTCCC
# DNA 2: TGGTGGCTACGACGGGATT
# B15: GUAUCUC (DNA:RNA)
# RNA: B1 RNA with C25G, G26U, U27A, G28U, A29C
# DNA 1: CAATCTGAATTCCGGTCTCCC
# DNA 2: TGGTGGCTACGACGGGATT
# B16: UUGUAUC (DNA:RNA)
# RNA: B1 RNA with C25U, G26U, U27G, G28U
# DNA 1: CAATCTGAATTCCGGTCTCCC
# DNA 2: TGGTGGCTACGACGGGATT
# B17: GCGUAUC (DNA:RNA)
# RNA: B1 RNA with C25G, G26C, U27G, G28U
# DNA 1: CAATCTGAATTCCGGTCTCCC
# DNA 2: TGGTGGCTACGACGGGATT
# B18: UAUCUUG (DNA:RNA)
# RNA: B1 RNA with C25U, G26A, G28C, A29U, C31G
# DNA 1: CAATCTGAATTCCGGTCTCCC
# DNA 2: TGGTGGCTACGACGGGATT
# B19: CAAGCAG (DNA:RNA)
# RNA: B1 RNA with G26A, U27A, A29C, U30A, C31G
# DNA 1: CAATCTGAATTCCGGTCTCCC
# DNA 2: TGGTGGCTACGACGGGATT
# B20: CACGUCU (DNA:RNA)
# RNA: B1 RNA with G26A, U27C, A29U, U30C, C31U
# DNA 1: CAATCTGAATTCCGGTCTCCC
# DNA 2: TGGTGGCTACGACGGGATT
# B21: UGCGAUG (DNA:RNA)
# RNA: B1 RNA with C25U, U27C, C31G
# DNA 1: CAATCTGAATTCCGGTCTCCC
# DNA 2: TGGTGGCTACGACGGGATT
# B22: CGGAUGU (DNA:RNA)
# RNA: B7 RNA with G25C, C26G, G29U, G31U
# DNA 1: CAATCTGAATTCCGGTCTCCC
# DNA 2: TGGTGGCTACGACGGGATT
# B23: UGCGAUC (DNA:RNA)
# RNA: B1 RNA with C25U, U27C
# DNA 1: CAATCTGAATTCCGGTCTCCC
# DNA 2: TGGTGGCTACGACGGGATT
# B24: UGGGGGA (DNA:RNA)
# RNA: B7 RNA with G25U, C26G, A28G, G31A
# DNA 1: CAATCTGAATTCCGGTCTCCC
# DNA 2: TGGTGGCTACGACGGGATT
# B25: CUGGAUG (DNA:RNA)
# RNA: B1 RNA with G26U, U27G, C31G
# DNA 1: CAATCTGAATTCCGGTCTCCC
# DNA 2: TGGTGGCTACGACGGGATT
# B26: UGGAUUU (DNA:RNA)
# RNA: B1 RNA with C25U, U27G, G28A, A29U, C31U
# DNA 1: CAATCTGAATTCCGGTCTCCC
# DNA 2: TGGTGGCTACGACGGGATT
# B27: UGGGAUG (DNA:RNA)
# RNA: B1 RNA with C25U, U27G, C31G
# DNA 1: CAATCTGAATTCCGGTCTCCC
# DNA 2: TGGTGGCTACGACGGGATT
# B28: CUGGAGA (DNA:RNA)
# RNA: B1 RNA with G26U, U27G, U30G, C31A
# DNA 1: CAATCTGAATTCCGGTCTCCC
# DNA 2: TGGTGGCTACGACGGGATT
# B29: UGGGAGA (DNA:RNA)
# RNA: B1 RNA with C25U, U27G, U30G, C31A
# DNA 1: CAATCTGAATTCCGGTCTCCC
# DNA 2: TGGTGGCTACGACGGGATT
# B30: CCCUGGA (DNA:RNA)
# RNA: B7 RNA with G25C, G27C, A28U, G31A
# DNA 1: CAATCTGAATTCCGGTCTCCC
# DNA 2: TGGTGGCTACGACGGGATT
# B31: UGCGCGA (DNA:RNA)
# RNA: B1 RNA with C25U, U27C, A29C, U30G, C31A
# DNA 1: CAATCTGAATTCCGGTCTCCC
# DNA 2: TGGTGGCTACGACGGGATT
# B32: UGGAUGU (DNA:RNA)
# RNA: B7 RNA with G25U, C26G, G29U, G31U
# DNA 1: CAATCTGAATTCCGGTCTCCC
# DNA 2: TGGTGGCTACGACGGGATT
# Target: T1, RBFOX1 RRM RbFoxmut (Fox-RRM*)
# Test: EMSA; HiTS-Eq, 1 nM pool, 10 min; buffer printed only for the single-RNA assays: 10 mM Tris pH 7.5, 150 mM NaCl, 3.4 mM EDTA, 0.001% NP-40, 30 C
# Details: tags: His6 N-terminal (pET28a); label: 5' 32P
# How it was run: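 Purified RbFox RRM, wild type or mutant, was incubated for 10 min in 50 µL with 1 nM of a 5′-radiolabelled RNA pool carrying 7 randomized nucleotides, whose flanks were annealed to DNA oligonucleotides, over a series of increasing protein concentrations. Unbound RNA was resolved on 8% native PAGE, cut out, reverse-transcribed, barcoded by PCR and sequenced on an Illumina HiSeq 2500. Relative association constants were derived from changes in read counts for each RNA species versus the control reaction and normalised to the cognate motif.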
row,Binder,binding signal
1,B1,0.118 KA relative to UGCAUGU
2,B2,0.395 KA relative to UGCAUGU
3,B3,0.268 KA relative to UGCAUGU
4,B4,1.01 KA relative to UGCAUGU
5,B5,0.209 KA relative to UGCAUGU
6,B6,0.0664 KA relative to UGCAUGU
7,B7,0.0739 KA relative to UGCAUGU
8,B8,0.0721 KA relative to UGCAUGU
9,B9,0.106 KA relative to UGCAUGU
10,B10,0.133 KA relative to UGCAUGU
11,B11,0.0819 KA relative to UGCAUGU
12,B12,0.0934 KA relative to UGCAUGU
13,B13,0.424 KA relative to UGCAUGU
14,B14,0.163 KA relative to UGCAUGU
15,B15,0.0751 KA relative to UGCAUGU
16,B16,0.523 KA relative to UGCAUGU

row,Binder,binding signal
1,B17,0.194 KA relative to UGCAUGU
2,B18,0.0958 KA relative to UGCAUGU
3,B19,0.0856 KA relative to UGCAUGU
4,B20,0.0849 KA relative to UGCAUGU
5,B21,0.493 KA relative to UGCAUGU
6,B22,0.281 KA relative to UGCAUGU
7,B23,0.286 KA relative to UGCAUGU
8,B24,0.102 KA relative to UGCAUGU
9,B25,0.646 KA relative to UGCAUGU
10,B26,0.0654 KA relative to UGCAUGU
11,B27,0.691 KA relative to UGCAUGU
12,B28,0.0675 KA relative to UGCAUGU
13,B29,0.137 KA relative to UGCAUGU
14,B30,0.0858 KA relative to UGCAUGU
15,B31,0.0898 KA relative to UGCAUGU
16,B32,0.756 KA relative to UGCAUGU
